# Measured values published in PMC4242493, “Sequence specificity incompletely defines the genome-wide occupancy of Myc”.
# In all, about 33,000 sequences were measured (“normalized occupancy”: median about 0.075, highest 2% from about 0.095 on). Shown is part of a subset that was picked to be rich in the highest values.
# Molecular target: MaxL homodimer (Homo sapiens, UniProt P61244 1-160)
# Test: universal protein-binding microarray (PBM); PBS-based mixture, 10 nM His-tagged protein dimer, 2% milk, 200 ng/uL BSA, 50 ng/uL salmon testes DNA, 0.02% TX-100; detection with Alexa 488 anti-His antibody;; high values mean tight binding
# Conditions: protein: recombinant; tags: C-terminal His-tag (pET21a); chain copies: 2; dsDNA, one strand shown
# In short: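 His-tagged protein dimer at 10 nM was bound to Agilent 4 x 44 K 'all 10-mer' universal arrays and detected with 10 ng/μL fluorophore-conjugated anti-His antibody on a GenePix 4400A, giving an intensity per 8-mer. Binding occupancy normalises each intensity to the top-ranked one.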
# Sequence of MaxL homodimer (P61244 whole entry): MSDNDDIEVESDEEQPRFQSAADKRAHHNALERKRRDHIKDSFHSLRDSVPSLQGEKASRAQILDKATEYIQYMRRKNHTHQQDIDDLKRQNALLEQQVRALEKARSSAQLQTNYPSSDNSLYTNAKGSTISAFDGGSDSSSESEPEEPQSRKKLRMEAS
row,Sequence,binding signal
1,TAGAGCTA,0.0719 normalized occupancy
2,AGCATTCA,0.0761 normalized occupancy
3,CAGATGGG,0.0837 normalized occupancy
4,CACGCATC,0.0962 normalized occupancy
5,ACATATGT,0.0906 normalized occupancy
6,CGTGCTGC,0.09 normalized occupancy
7,GAGTCAGC,0.0763 normalized occupancy
8,AAGTGAAG,0.076 normalized occupancy
9,CCGTTCTC,0.0814 normalized occupancy
10,GAGCATGA,0.0963 normalized occupancy
11,CATATGGG,0.103 normalized occupancy
12,CGCCACGA,0.0799 normalized occupancy
13,AGGAATTG,0.0797 normalized occupancy
14,CCGTACAC,0.0886 normalized occupancy
15,AGGTGGCA,0.082 normalized occupancy
16,GCCTGCCA,0.072 normalized occupancy
17,CGAGCAGA,0.0731 normalized occupancy
18,AATCACGG,0.0727 normalized occupancy
19,CCCTGGAA,0.0745 normalized occupancy
20,CCGCGCGC,0.0828 normalized occupancy
21,ACGCTGTA,0.0841 normalized occupancy
22,TATGCTGA,0.0773 normalized occupancy

row,Sequence,binding signal
1,TGCATGCA,0.1 normalized occupancy
2,ATAATGTG,0.095 normalized occupancy
3,CCTTCAGA,0.0732 normalized occupancy
4,ACAGCATC,0.0767 normalized occupancy
5,CCACGCAC,0.0964 normalized occupancy
6,CACATTGA,0.0932 normalized occupancy
7,CACGTTAG,0.105 normalized occupancy
8,CAGGTGGG,0.101 normalized occupancy
9,CTCCTTCC,0.081 normalized occupancy
10,AACGCGAA,0.0761 normalized occupancy
11,ACGTGTGC,0.109 normalized occupancy
12,ACCGTGTG,0.0873 normalized occupancy
13,CATCATGA,0.0846 normalized occupancy
14,TACATACA,0.092 normalized occupancy
15,AACGCATA,0.0871 normalized occupancy
16,GTTTACCA,0.0757 normalized occupancy
17,AAAGCATC,0.0796 normalized occupancy
18,AACCCATT,0.0783 normalized occupancy
19,ACGTGGAG,0.0976 normalized occupancy
20,GCACGAGC,0.085 normalized occupancy
21,CAACGCGA,0.0767 normalized occupancy
22,CATGCAGC,0.0946 normalized occupancy

row,Sequence,binding signal
1,CACGAGTA,0.103 normalized occupancy
2,CGTACTGA,0.0729 normalized occupancy
3,GAGCATAC,0.0789 normalized occupancy
4,ATGCGTTC,0.0856 normalized occupancy
5,CTCTATTA,0.0807 normalized occupancy
6,CCCGCGCC,0.0733 normalized occupancy
7,GAAACGCC,0.0758 normalized occupancy
8,AAGGTGCC,0.0753 normalized occupancy
9,AACAACCA,0.0769 normalized occupancy
10,TAGTTAAA,0.0739 normalized occupancy
11,AACGAGTG,0.0753 normalized occupancy
12,TCTAGCCA,0.0723 normalized occupancy
13,ATCACGCA,0.0877 normalized occupancy
14,TTCATAAA,0.0768 normalized occupancy
15,CCACGCGA,0.131 normalized occupancy
16,CTGTAATA,0.0777 normalized occupancy
17,CAGTTATA,0.0794 normalized occupancy
18,AGCCTCTC,0.0729 normalized occupancy
19,ATCCCACG,0.093 normalized occupancy
20,ACATGGGT,0.1 normalized occupancy
21,ACAACCGA,0.0733 normalized occupancy
22,CGTCGAAC,0.0719 normalized occupancy

row,Sequence,binding signal
1,GCTCCTAA,0.0767 normalized occupancy
2,AGCATATC,0.0822 normalized occupancy
3,CGGACCCC,0.0732 normalized occupancy
4,GGATTTGA,0.0761 normalized occupancy
5,ACACACGT,0.0986 normalized occupancy
6,ACACATAA,0.082 normalized occupancy
7,AATGGCAA,0.0742 normalized occupancy
8,CAATTTGG,0.0724 normalized occupancy
9,CCCTGCGG,0.0745 normalized occupancy
10,ATGACTTG,0.0818 normalized occupancy
11,CAGCATCC,0.0746 normalized occupancy
12,CAACGAGA,0.0767 normalized occupancy
13,CAGCGTGC,0.118 normalized occupancy
14,CCAACAAG,0.0776 normalized occupancy
15,CTGTTATC,0.078 normalized occupancy
16,GTAATAAA,0.076 normalized occupancy
17,CTTCCCCA,0.0787 normalized occupancy
18,GAGATGCC,0.0786 normalized occupancy
19,ATCGTGTC,0.0864 normalized occupancy
20,AATGGTCA,0.0816 normalized occupancy
21,ACGTGGAT,0.104 normalized occupancy
